Assay outcomes from PubChem.
This is a sample that favours compounds with a hit; in the whole collection about 11% have one here.
Sm TGR inh = inhibitors of Schistosoma mansoni thioredoxin glutathione reductase; 3% of 360,000 active; purified TGR, DTNB reduction, TNB absorbance 405 nm; Potency, µM (top dose mostly 114 µM), for inactives: at the top dose activity change, negative = inhibition, most hits filed as inhibitors; Q962Y6; AID 485364; further: on the % scale 0 is the no-effect control and ±100 the full control effect; nearly all actives have a fitted effect of over 60% in size
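First, TGR (20 nM dispensed) and NADPH were mixed with compound. Second, a 15 min room-temperature incubation followed. Third, further NADPH and then DTNB were added to start the reaction. Finally, TNB absorbance was monitored kinetically.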
NS1 function inh = influenza NS1 inhibition. Potency, µM (doses to about 46.1 µM), without a hit: top-dose activity, positive = more growth. 0.4% of 270,000 active. AID 2326; calls by dose curve; further: actives are rising curves; nearly all actives have a fitted effect of over 50% in size
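Compounds were scored for reversing the slow growth caused by influenza A NS1 in S. cerevisiae, measured by optical density at 600 nm. Assay medium contained 2% galactose at pH 6.0; NS1-free yeast of the same strain were the positive control.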
Pf growth 48h = P. falciparum growth inhibition at 48 hours (one generation); Potency, µM (doses to about 28.7 µM), for inactives: top-dose activity change, negative = inhibition, usual class: inhibitors; AID 504832; 5.9% of 310,000 active; P. falciparum luciferase growth in erythrocytes, 48 h; further: on the % scale 0 is the no-effect control and ±100 the full control effect
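First compound was added to culture medium, then infected red cells at 0.1% parasitemia and 2% hematocrit (final). After incubation at 37 C under 5% CO2, luciferase detection reagent was dispensed and light output recorded.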
AMA1 RON2 block = disrupts binding of P. falciparum AMA1 to RON2. AlphaScreen AMA1-biotinylated RON2 peptide binding. Potency, µM (titrated, usually from 58.2 µM), for inactives: at the top dose activity change, negative = inhibition, most hits filed as inhibitors. 0.2% of 360,000 active. AID 720542;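 further: 0% = vehicle wells and -100% = peptide control; nearly all actives have a fitted effect of over 45% in size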
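AMA1 (3D7) with his tag at 25 nM final met compounds first, then biotinylated RON2 peptide at 25 nM; detection used donor plus acceptor beads, 10 µg/mL apiece, read by AlphaScreen after 30 min at room temperature.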
Pf growth 96h = inhibits malaria parasite growth, 96 h; AID 504834; Potency, µM (doses to about 28.7 µM), for the others: at the highest dose activity change, negative = inhibition, actives largely listed as inhibitors; 6.9% of 320,000 active; P. falciparum luciferase reporter growth, 96 h; further: on the % scale 0 is the no-effect control and ±100 the full control effect
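Infected RBCs, 2% Hct / 0.05% parasitemia final; luciferase-reporter P. falciparum; cpd 96 h, 37 C, 5% CO2; luciferase detection reagent; luminescence.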
* = called active by the depositor; [ ] = dose if it differs, or a comment. Unless noted, the call rests on the fitted dose curve; in most records, active means well fitted curve in the direction sought with a large enough effect; inconclusive means small, poorly fitted or top-dose-only effect, or another doubt; inactive means no such curve, though single readings can be large; an effect the other way counts as inactive or inconclusive. Potency means the concentration at half of the fitted maximal effect.

CCCCCCC(=O)N(O)C1CC(=O)N(c2ccc(Br)cc2)C1=O (stereo unspecified) was read as Sm TGR inh 0.71µM*, NS1 function inh -66%, Pf growth 48h 13µM*, AMA1 RON2 block 5% and Pf growth 96h 2%.
Screening COc1ccc(C(=O)COC(=O)CCN2C(=O)C3C4C=CC(C5CC45)C3C2=O)cc1 (stereo unspecified) returned Sm TGR inh 25µM*, NS1 function inh -39%, Pf growth 48h 16%, AMA1 RON2 block -7% and Pf growth 96h 37%.
`CCN(CC)S(=O)(=O)c1cccc(-c2nnc(SCCCC(=O)c3ccc(F)cc3)o2)c1` gave Sm TGR inh 12%, NS1 function inh 1%, Pf growth 48h 9.3µM*, AMA1 RON2 block 12% and Pf growth 96h 0%.
Screening ClC(Cl)(c1nnnn1-c1ccccc1)c1nnnn1-c1ccccc1 returned Sm TGR inh 20µM*, NS1 function inh -46%, Pf growth 48h 4%, AMA1 RON2 block -19% and Pf growth 96h inconclusive.
For COCCn1c(=NC(=O)c2ccc(S(=O)(=O)N3CCOCC3)cc2)sc2cc(S(N)(=O)=O)ccc21 the results were Sm TGR inh 4%, NS1 function inh 5%, Pf growth 48h inconclusive, AMA1 RON2 block 8% and Pf growth 96h 8.3µM*.
O=[N+]([O-])c1cc(S(=O)(=O)Nc2cccc(Cl)c2)ccc1N/N=C/c1ccc(N2CCOCC2)cc1 was read as Sm TGR inh 6%, NS1 function inh 1%, Pf growth 48h 1.9µM*, AMA1 RON2 block 4% and Pf growth 96h inconclusive.
O=C(O)c1cccc(Cn2c(Cl)c(/C=N/NC(=O)c3ccc(O)cc3)sc2=O)c1 was read as Sm TGR inh 32µM*, NS1 function inh 7%, Pf growth 48h 3%, AMA1 RON2 block -11% and Pf growth 96h 10%.
NC(=O)COC(=O)C1CSC2(c3ccc(F)cc3)CCC(=O)N12 (stereo unspecified) was read as Sm TGR inh -11%, NS1 function inh 2%, Pf growth 48h 17%, AMA1 RON2 block 0% and Pf growth 96h 4%.
`COc1ccccc1C(C)NC(=O)CN(C)CC(=O)Nc1c(C)cccc1C` (stereo unspecified) gave Sm TGR inh -27%, Pf growth 48h -20%, AMA1 RON2 block 10% and Pf growth 96h inconclusive.
Screening CCCCCNCc1ccc(Cl)cc1 returned Sm TGR inh 4%, NS1 function inh 3%, Pf growth 48h 5%, AMA1 RON2 block -2% and Pf growth 96h 105%.
`Cc1ccc(C(=O)O/N=C(\N)c2cccc([N+](=O)[O-])c2)cc1` gave Sm TGR inh 0%, NS1 function inh -48%, Pf growth 48h 134%, AMA1 RON2 block -9% and Pf growth 96h 142%.
For COc1cc(NC(=O)C2CCC(CNc3c(N4CCC(C)CC4)c(=O)c3=O)CC2)cc(OC)c1 (stereo unspecified) the results were Sm TGR inh 5%, NS1 function inh 17%, AMA1 RON2 block -8% and Pf growth 96h -27%.
For CC1CCN(Cc2nc(Cl)c3c4c(sc3n2)CCC4)CC1 the results were Sm TGR inh 16µM*, Pf growth 48h -2%, AMA1 RON2 block -2% and Pf growth 96h 3%.
Screening CCCCNC(=O)CNC(=O)c1nn(-c2ccc(OC)c(OC)c2)c(=O)c2ccccc12 returned AMA1 RON2 block 0%.
`C/C(=N\Nc1nc2ccccc2c(=O)n1O)c1ccco1` gave Sm TGR inh 40µM*, NS1 function inh 5%, Pf growth 48h 162%, AMA1 RON2 block 12% and Pf growth 96h 280%.
For CC1C(=O)N(Cc2ccc([N+](=O)[O-])cc2)c2ccccc2N1C(=O)c1c(F)cccc1F (stereo unspecified) the results were Sm TGR inh 5%, NS1 function inh 2%, Pf growth 48h 9.3µM*, AMA1 RON2 block 6% and Pf growth 96h inconclusive.
`O=C(/C=C/c1ccc([N+](=O)[O-])cc1)Nc1ncc([N+](=O)[O-])s1` gave Sm TGR inh 0%, Pf growth 48h -61%, AMA1 RON2 block 3% and Pf growth 96h 2%.
`O=C(O)C1C2C=CC(O2)C1C(=O)NCCCn1ccnc1` (stereo unspecified) gave Sm TGR inh 50µM*, NS1 function inh inconclusive, Pf growth 48h -4% and Pf growth 96h 8%.
CC(C)CC(=O)Nc1ccc2c(c1)OCO2 was read as NS1 function inh 1%, Pf growth 48h 25%, AMA1 RON2 block -9% and Pf growth 96h 58%.
Screening C=CCN(c1ccc(C(=O)NCCSc2ccccc2)cc1)S(C)(=O)=O returned Sm TGR inh 2%, NS1 function inh -9%, Pf growth 48h 21%, AMA1 RON2 block 0% and Pf growth 96h 15µM*.
Screening CC(C)(C)c1ccc(NNC(=O)C2CCC2)cc1 returned Sm TGR inh 45µM*, NS1 function inh -4%, Pf growth 48h 29%, AMA1 RON2 block -2% and Pf growth 96h 13%.
For COc1cc2c(cc1OC)C(COc1ccccc1OC)N(C(=O)C(C)C)CC2 (stereo unspecified) the results were Sm TGR inh 0%, Pf growth 48h inconclusive, AMA1 RON2 block -4% and Pf growth 96h 10µM*.
COc1ccc(NC(=O)c2c(NCc3cccs3)sc3c2CCCC3)c(OC)c1 was read as Sm TGR inh -5%.
For O=C(CNC(=O)c1ccccc1)N/N=C/c1ccc([N+](=O)[O-])o1 the results were Sm TGR inh inconclusive, NS1 function inh 3%, Pf growth 48h 4.7µM*, AMA1 RON2 block 1% and Pf growth 96h inconclusive.
Screening O=S(=O)(NCC1CCCO1)c1ccc(Cl)c2ccccc12 (stereo unspecified) returned AMA1 RON2 block -11%.
Screening Cc1ccc(C(=O)Nc2cccc(S(=O)(=O)N3CCCCC3)c2)cc1S(=O)(=O)N1CCOCC1 returned AMA1 RON2 block -3%.
`CC1Cc2ccccc2N1C(=O)CCn1cccn1` (stereo unspecified) gave Sm TGR inh -2%, NS1 function inh 9%, Pf growth 48h -2%, AMA1 RON2 block 4% and Pf growth 96h 7%.
`Cc1ccccc1CC1(CO)CCCN(C(=O)c2cc(Cl)ccc2F)C1` (stereo unspecified) gave Sm TGR inh -6%, NS1 function inh -37%, Pf growth 48h 2%, AMA1 RON2 block 5% and Pf growth 96h 20%.
`CC1(C(=O)NS(=O)(=O)C2CC2)CCCN(C(=O)C2(c3ccc(Cl)cc3)CCCC2)C1` (stereo unspecified) gave AMA1 RON2 block 5%.
For CCSc1nnc2ccc(-c3ccc(OC)c(OC)c3)nn12 the results were Sm TGR inh 1%, NS1 function inh -8%, Pf growth 48h -22%, AMA1 RON2 block 1% and Pf growth 96h 35%.
